In PubChem BioAssay (NCATS):
Inconclusive results are not listed. Calls of active or inactive are those of the source. The call rests on the fitted dose curve; in most records, active means well fitted cell-killing curve with a large enough effect; inconclusive means small, poorly fitted or top-dose-only effect, or effect the other way; inactive means flat fitted curve, though single readings scatter.

What was measured:
Experiment in all cases: Primary qHTS to identify gynecologic anti-cancer compounds using libraries of approved drugs and bioactive compounds (AID 1345084); further: nearly all actives have a fitted effect of over 55% in size
[1] = tested on: Hek293T; conditions: Gynecologic cancer cell panel viability, ATPlite luminescence, 48 h, control line for the selectivity index; series mostly up to 57.5 µM
Method in brief: (§1)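 Measured: luminescence after ATPlite addition (15 min, RT). Exposure: 48 h, 37 C, 5% CO2.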

[2] = tested on: JEG-3; conditions: Gynecologic cancer cell panel viability, ATPlite luminescence, 48 h; series mostly up to 57.5 µM
Method in brief: as §1

[3] = tested on: OV90; conditions: Gynecologic cancer cell panel viability, ATPlite luminescence, 48 h; series mostly up to 57.5 µM
Method in brief: as §1

[4] = tested on: PA-1; conditions: Gynecologic cancer cell panel viability, ATPlite luminescence, 48 h; series mostly up to 57.5 µM
Method in brief: as §1

[5] = tested on: SKOV3; conditions: Gynecologic cancer cell panel viability, ATPlite luminescence, 48 h; series mostly up to 57.5 µM
Method in brief: as §1

[6] = tested on: Tov-21-G; conditions: Gynecologic cancer cell panel viability, ATPlite luminescence, 48 h; series mostly up to 57.5 µM
Method in brief: as §1

[7] = tested on: Tov112D; conditions: Gynecologic cancer cell panel viability, ATPlite luminescence, 48 h; series mostly up to 57.5 µM
Method in brief: as §1

Measured: Potency

CN(C)CCOc1cc(-c2cn[nH]c2)ccc1NC(=O)C1COc2ccccc2O1 (configuration not stated)
inactive: [1] | [2] | [3] | [4] | [5] | [6] | [7]

O[C@@H](COc1cccc2ncccc12)CN1CCN(C2c3ccccc3[C@@H]3[C@H](c4ccccc42)C3(F)F)CC1 (some centres not stated)
inactive: [1] | [2] | [3] | [4] | [5] | [6] | [7]

Cc1cnc(-c2cc(N3CCN(C(=O)CCS(C)(=O)=O)CC3)ncc2Cl)c(C)c1
inactive: [1] | [2] | [3] | [4] | [5] | [6] | [7]

CCCCC[C@H](O)C=C[C@H]1[C@H](O)CC(=O)[C@H]1CC=CCCCC(=O)O
inactive: [1] | [2] | [3] | [4] | [5] | [6] | [7]

O=C(CC12CC3CC(CC(C3)C1)C2)Nc1cccc2nc(NCCNCCO)ccc12
inactive: [1] | [2] | [3] | [4] | [5] | [6] | [7]

COc1ccc(CCC(=O)Nc2nc3ccc(Cl)cc3s2)cc1OC
inactive: [1] | [2] | [3] | [4] | [5] | [6] | [7]

C[C@@]1(c2cc(-c3cncnc3)c(F)cc2F)CCSC(N)=N1
inactive: [1] | [2] | [3] | [4] | [5] | [6] | [7]

CNC(=O)c1c(-c2ccc(F)cc2)oc2cc(N(CCO)S(C)(=O)=O)c(C3CC3)cc12
inactive: [1] | [2] | [3] | [4] | [5] | [6] | [7]

NC(=O)c1ccc(N(C(N)=O)c2c(F)cccc2F)nc1-c1ccc(F)cc1F
inactive: [1] | [2] | [3] | [4] | [5] | [6] | [7]

O=C(c1ccc(C(=O)N2CCC(N3CCCC3)CC2)c(Nc2ccccc2)c1)N1CCC(N2CCCC2)CC1
inactive: [1] | [2] | [3] | [4] | [5] | [6] | [7]

Cc1nc2c([nH]1)CCN(C(=O)c1ccc(NC(=O)c3ccccc3-c3ccccc3)cc1)c1ccccc1-2
inactive: [1] | [2] | [3] | [4] | [5] | [6] | [7]

CN1C(=O)C(Cc2c[nH]c3ccccc23)NC1=S (configuration not stated)
inactive: [1] | [2] | [3] | [4] | [5] | [6] | [7]

Cc1cc(C(C)Nc2ccccc2)c2nc(N3CCOCC3)cc(=O)n2c1 (configuration not stated)
inactive: [1] | [2] | [3] | [4] | [5] | [6] | [7]

COc1cc(Nc2nc3ccccc3nc2NS(=O)(=O)c2ccc(NC(=O)c3ccc(C)c(OC)c3)cc2)cc(OC)c1
inactive: [1] | [2] | [3] | [4] | [5] | [6] | [7]

CCN1C[C@H](C)n2c(c(O)c3c(=O)n(Cc4ccc(F)c(Cl)c4)nc(C(=O)NC)c32)C1=O
inactive: [1] | [2] | [3] | [4] | [5] | [6] | [7]

C[C@@H]1C[C@H]2[C@@H]3CCC4=CC(=O)C=C[C@]4(C)[C@@]3(F)[C@@H](O)C[C@]2(C)[C@@]1(O)C(=O)CO
inactive: [1] | [2] | [3] | [4] | [5] | [6] | [7]
